# Bioassay records (PubChem)
# VDR inh: blocks the human vitamin D receptor; P11473; VDR-SRC2-3 peptide fluorescence polarization, 2 h; Potency, µM, for the others: max response, negative = inhibition, most hits filed as inhibitors; 0.93% of 400,000 active; AID 504847
#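 Fluorescence polarization assay measuring small-molecule disruption of VDR binding to the coregulator peptide SRC2-3. Compounds were pin-transferred (23 nl) into the reagent mix and incubated 2 h at room temperature before reading.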
# RGS12 GoLoco inh: RGS12 GoLoco-Gai1 interaction inhibition; Potency, µM (highest dose often 61.6 µM), for the others: at the top dose activity, negative = inhibition, usual class: inhibitors; Gai1:RGS12 GoLoco peptide FP, rhodamine, 10 min; P63096; AID 880; 0.44% of 230,000 active; active means well fitted inhibition curve with a large enough effect, not every such curve was filed as active; inactive means no such curve, though single readings can be large or run the other way; further: nearly all actives have a fitted effect of over 30% in size
# Target sequence (P63096 whole entry, looked up): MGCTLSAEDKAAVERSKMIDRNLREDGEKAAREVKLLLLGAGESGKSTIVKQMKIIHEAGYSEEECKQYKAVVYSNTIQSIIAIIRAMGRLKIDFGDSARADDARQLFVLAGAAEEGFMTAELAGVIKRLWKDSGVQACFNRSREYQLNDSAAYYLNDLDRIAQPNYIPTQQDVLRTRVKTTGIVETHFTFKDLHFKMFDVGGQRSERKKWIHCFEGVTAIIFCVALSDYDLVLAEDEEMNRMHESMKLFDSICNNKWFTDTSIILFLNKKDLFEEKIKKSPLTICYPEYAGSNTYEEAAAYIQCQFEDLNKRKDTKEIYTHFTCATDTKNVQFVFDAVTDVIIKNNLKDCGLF
# TRb-SRC2 inh: inhibitors of human thyroid hormone receptor beta-SRC2 interaction | P10828 | TRbeta-SRC2 peptide binding, fluorescence polarization; receptor liganded with 1 µM T3 | Potency, µM (series often up to 106 µM), without a hit: at the highest dose activity change, negative = inhibition, most hits filed as inhibitors | 0.065% of 280,000 active | AID 1469;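 further: plate controls were bound peptide for no effect and peptide without receptor for full effect; nearly all actives have a fitted effect of over 50% in size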
#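 Assay buffer: 20 mM Tris-HCl, 100 mM NaCl, 10% glycerol, 1 mM EDTA, 0.01% NP-40, 1 mM DTT, 1 uM T3, 5% DMSO; TRb LBD 0.6 uM, Texas Red SRC2 20 nM; FP after 5 hr.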
# TexasRed fluor: counter-screen for TRb-SRC2 inhibitors: fluorescence interference | TRb/SRC2 Texas Red total fluorescence interference | Potency, µM (doses to about 106 µM), for the others: at the top dose fluorescence change, negative = quenching | 0.29% of 280,000 active; active means well fitted curve in either direction with a large enough effect; inconclusive means small, poorly fitted or top-dose-only effect
#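 Human TRβ ligand-binding domain (0.6 uM) and Texas Red SRC2 peptide (20 nM) in Tris buffer with 1 uM T3 and 5% DMSO were incubated with pinned compound for 5 hr at ambient temperature. Total fluorescence was computed as S + 2P (555/632 nm).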
# GCN5L2 inh: inhibitors of human GCN5L2 histone acetyltransferase; Q92830; GCN5L2 HAT assay, ThioGlo1 CoA-SH fluorescence; Potency, µM (top dose mostly 58.9 µM), for inactives: top-dose activity change, negative = inhibition, most hits filed as inhibitors; 0.21% of 390,000 active; AID 504327
#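 qHTS, 1536-well. 20nM enzyme, pH 7.5 HEPES/EDTA/Tween-20 buffer; 15 min compound preinc., RT. Start: 75uM H3(1-25), 70uM AcCoA, 50uM ThioGlo1. Read Ex340/Em540 at t=0 (autofluorescence flag) and t=20 min.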
# The depositor's hits bear a star; ? = inconclusive; / = no result given; ! = not active in a repeat; [ ] = dose if it differs, or a comment. In the library only some 1.2% were active in any assay of this set; here they are far more common. Unless noted, the call rests on the fitted dose curve; in most records, active means well fitted curve in the direction sought with a large enough effect; inconclusive means small, poorly fitted or top-dose-only effect, or another doubt; inactive means no such curve, though single readings can be large; an effect the other way counts as inactive or inconclusive. Unless noted, on the % scale 0 is the no-effect control and ±100 the full control effect; potency means the concentration at half of the fitted maximal effect.
SMILES,VDR inh,RGS12 GoLoco inh,TRb-SRC2 inh,TexasRed fluor,GCN5L2 inh
Fc1ccccc1SCc1nnc(-c2ccccc2Br)o1,44.7µM*,1.3%,-7.4%,-1.0%,-16.6%
O=C(O)c1ccccc1Nc1ccc(CCc2ccc(Cl)c(Cl)c2)cc1,35.5µM*,/,-2.1%,1.4%,11.2µM*
C=C1CC2C(=O)N(Cc3cc(OC)ccc3OC)C(C(=O)OCC)C1N2C (configuration not stated),-20.0%,/,3.1%,-2.1%,/
CCNC(=O)COc1ccc(/C=C2\COc3ccccc3C2=O)cc1OC,35.5µM*,/,/,/,-5.7%
Cc1ccc(S(=O)(=O)c2ccc([N+](=O)[O-])cn2)cc1,25.1µM*,/,/,/,-0.1%
CC(=O)OCCn1c2nc(=O)[nH]c(=O)c-2nc2cc(C)c(C)cc21,-18.0%,14.1µM*,-7.3%,-6.0%,?
[O-]/[N+](=C\c1ccncc1)c1ccccc1,79.4µM*,-16.6%,-13.1%,-2.1%,-9.5%
O=C(Nc1cccnc1)c1cc(-c2cccc(Cl)c2)on1,79.4µM*!,/,-10.8%,8.7%,-10.0%
CCCCOCCOCCO,/,/,-8.0%[201 µM],-1.8%[201 µM],/
Cc1ccc(C2N=C(Nc3nc4ccccc4o3)NC3=C2C(=O)CC(C)(C)C3)cc1 (configuration not stated),-14.5%,/,/,/,/
CN(C)CN1CSC(=S)N(CN(C)C)C1,/,-15.5%[14.2 µM],/,/,/
N#Cc1ccc(CS(=O)(=O)c2nnnn2-c2ccccc2)cc1,44.7µM*,0.8%,1.5%,0.2%,/
CCCc1ccc(C2=Nn3c(nnc3C(C)C)SC2)cc1,79.4µM*,/,/,/,-7.9%
N=C1/C(=C/c2coc3ccccc3c2=O)C(=O)N=C2SC(c3ccco3)=NN12,?,15.2%,?,?,-22.7%
CC1=NN(c2ccccc2)C(=O)/C1=C/c1ccc[nH]1,6.2%,4.3%,0.4%,-2.2%,-3.4%
CC(=O)N1CCN(c2ccc(NCc3ccc4c(c3)OCO4)cc2)CC1,?,-38.6%,39.8µM*,11.8%,?
CCCCCCCCCCCC(=O)N(C)CC(=O)O,/,/,-1.2%[201 µM],-0.5%[201 µM],/
CC(=O)NC1Sc2ccccc2N=C1c1ccccc1 (configuration not stated),79.4µM*,-11.6%,-6.5%,-0.6%,-22.5%
COc1ccc(/C=C/C(=O)Nc2nnc(C(C)C)s2)cc1OC,-10.9%,1.5%,4.0%,0.7%,0.9%
O=C(/C=C/Sc1ccccc1)c1ccc(Cl)cc1,56.2µM*,-1.8%,-4.7%,1.1%,-8.7%
O=[N+]([O-])c1ccc(Nc2ccccc2)nc1,4.2%,5.3%,-6.4%,-1.4%,-3.9%
Cc1cccc(NC(=O)c2c(NC(=O)c3ccccc3)sc3c2CCCC3)c1,79.4µM*,/,-3.0%,-40.1%,?
Cc1ccc(C2=NN=C(NC(=O)C(F)(F)F)SC2)cc1,50.1µM*,-14.3%,-7.0%,-1.7%,1.1%
CC(=O)Nc1cccc(CCc2nc3ccccc3[nH]2)c1,70.8µM*,/,/,/,-8.3%
O=C(COc1ccc(Cl)cc1)Nc1cnn(Cc2c(Cl)cccc2Cl)c1,89.1µM*,4.9%,-0.8%,0.1%,0.8%
SMILES,VDR inh,RGS12 GoLoco inh,TRb-SRC2 inh,TexasRed fluor,GCN5L2 inh
CC1CCN(C(=S)c2ccc3c(c2)OCO3)CC1,7.6%,8.1%,5.8%,1.1%,-9.2%
CCCCCCc1ccc(C(=O)CCN(C)C)cc1,/,/,15.8µM*,1.0%,/
NCCS,22.4µM*,10.5%,0.2%,-4.6%,0.0%
Nc1nc(Cl)cc(N2CCOCC2)n1,3.2%,-3.0%,7.5%,-8.0%,-6.0%
Cc1ccc(S(=O)(=O)O[C@@H]2[C@H]([C@@H]3COC(C)(C)O3)O[C@H]3OC(C)(C)O[C@@H]32)cc1,/,-3.5%[14.2 µM],/,/,/
Cn1nc(-c2ccncc2)nc2c(=O)n(C)c(=O)nc1-2,-8.1%,/,/,/,/
C=CCOc1ccc(C2OC34CCCCC3C(C#N)(C#N)C2(C#N)C(=N)O4)cc1 (configuration not stated),-25.3%,-72.9%,2.9%,1.9%,2.3%
C=C(C)CN(CC#N)CC(=C)C,/,1.6%[14.2 µM],/,/,/
Nc1ccc(S(=O)(=O)Nc2cnc3ccccc3n2)cc1,2.8%,3.0%[14.2 µM],-3.8%,-1.4%,0.9%
COc1ccc(CNC(=O)c2cnc3sc(N4CCOCC4)nn3c2=O)cc1,4.0%,/,-8.9%,501µM*[quencher],-6.1%
Cc1nc2ccc(S(=O)(=O)N(C)CC(=O)Nc3ccc(Br)c(C)c3)cc2s1,0.6%,/,0.7%,-1.3%,2.8%
Cc1nc2c(C#N)c[nH]n2c(=O)c1CCO,28.2µM*,-0.3%,-3.8%,0.2%,-20.9%
CC(C)(C)c1ccc(-c2cn(-c3ccc(Br)cc3)c3[n+]2CCCS3)cc1,-9.5%,35.5µM*,-1.9%,-4.6%,-3.8%
CC(C)CCCC(C)C1CC(=O)C2=C3CCC4CC(O)CCC4(C)C3CCC21C (configuration not stated),4.8%,/,2.1%,2.9%,-10.6%
Cc1cc2ncn(CC(=O)O)c2cc1C,/,6.3%[14.2 µM],/,/,/
CC(=O)Oc1oc(-c2ccccc2)nc1/C=N/c1ccccn1,22.4µM*,24.3%,-2.7%,-3.0%,-9.3%
CC(C)CO/N=C1/[C@H]2O[C@@H]2[C@@H](O)[C@H]2[C@H]1CCn1c(=O)n(C)c(=O)n12,/,/,2.9%[11.2 µM],-0.4%[11.2 µM],/
Fc1cccc(-c2csc(-c3ccno3)n2)c1,-17.9%,0.7%,-2.0%,1.3%,-9.7%
O=S(=O)(c1ccc(N2CCOCC2)c(Cl)c1)N1CCOCC1,-4.4%,/,/,/,-1.6%
COCc1cc(S(=O)c2ccc(Cl)cc2)nc(C)n1 (configuration not stated),50.1µM*,5.4%,4.9%,-2.7%,0.9%
CCOC(=O)c1cc2c(=O)n3ccccc3nc2n(Cc2ccco2)c1=NC(=O)c1ccc(Br)cc1,89.1µM*,/,4.8%,-0.1%,-16.2%
CCOc1cc(C2Nc3ccccc3C(=O)N2Cc2ccco2)ccc1OCc1ccccc1Cl (configuration not stated),-26.7%,/,/,/,/
COC(=O)[C@@]1(C)[C@H]2C(=O)N(C)C(=O)[C@H]2[C@H]2CN=C(SCC(=O)c3ccccc3)N21,31.6µM*,/,/,/,-3.1%
N=C1/C(=C\c2coc3ccccc3c2=O)C(=O)N=C2SC(c3ccncc3)=NN12,28.2µM*,40.6%,?,?,?
COc1ccc(CC(=O)NNC(=O)CCC(=O)Nc2cc(C)ccc2C)cc1,89.1µM*,-1.1%,1.9%,0.8%,-7.4%
Cn1c(=O)c2[nH]c(-c3ccccc3)c(O)c2n(C)c1=O,-19.3%,-18.5%,-17.7%,-4.3%,-4.5%
c1ccc(-c2cn(-c3ccccc3)c3[n+]2CCS3)cc1,2.4%,-12.9%,-1.3%,-0.7%,-6.8%
